Source: PubChem BioAssay (NCATS)
Values without a mark were called inactive. Calls come from the whole dose curve; as a rule, active = well fitted activation curve with a large enough effect; inconclusive = small, poorly fitted or top-dose-only effect; inactive = flat fitted curve, though single readings scatter.

Experiment: Cellular Toxicity (caspase-3) SHSY5Y (AID 657)
Conditions: SH-SY5Y caspase-3 activation, DMSO zero, 10 µM staurosporine = 100%; series mostly up to 91.7 µM; caspase-3 activation: at the top concentration
Text: NIH Chemical Genomics Center [NCGC]
NIH Molecular Libraries Screening Centers Network [MLSCN]
National Institutes of Environmental Health Sciences [NIEHS]
National Toxicology Program [NTP]
We have developed a 1536-well cell-based assay for quantitative high throughput screening (qHTS) against a number of cell lines to determine in vitro caspase 3/7 activity of small molecules. This particular assay uses the SH-SY5Y cell line which is derived from human neuroblastoma.
NCGC Assay Protocol Summary:
The Caspase-Glo 3/7 assay (Promega) is a homogeneous method to measure caspase-3 and caspase-7 activities in cultured cells. The quantitation of caspase 3/7 activity is based on the cleavage of a peptide-aminoluciferin substrate. After caspase cleaves the substrate the free aminoluciferin is liberated and serves as the substrate of luciferase, which generates the light. The luminescent signal is proportional to the amount of caspase 3/7 activity present.
Using the Caspase-Glo 3/7 assay, the amount of caspase 3/7 activity was measured in the SH-SY5Y cell line with complete culture medium following compound treatment for 16 hours. The assay was performed in opaque white 1536-well plates. In the screen, staurosporine and doxorubicin were used as positive controls. Library compounds were measured for their ability to cause the activation of caspase 3/7 in the cell line, as reflected by an increase in luminescence signal, in a concentration-dependent manner. Data were normalized to the controls for basal activity (DMSO only) and 100% stimulation (10 uM staurosporine). AC50 values were determined from concentration-response data modeled with the standard Hill equation.
qHTS protocol for caspase 3/7 assay in SH-SY5Y cells
[Step] [Parameter] [Value] [Description]
1. Reagent; 5 uL; 1500 SH-SY5Y cells/well
2. Time; 5 hr; 37 °C incubation
4. Controls; 23 nL; doxorubicin 7 pM to 100 uM & staurosporine 1.4 pM to 20 uM
5. Time; 16 hr; 37 °C incubation
6. Reagent; 5 uL; Caspase-Glo 3/7 reagent
7. Time; 1 hr; Room Temperature
8. Detection; Luminescence; Viewlux plate reader
Keywords: caspase 3/7, apoptosis, SH-SY5Y cell line, luminescence, NTPHTS, NTPHTS_NCGC, NIEHS, EPA, DSSTox, MLSMR, MLSCN, NIH Roadmap, qHTS, NCGC

Compound	caspase-3 activation
C=C(C)C(=O)OCCCCCC	-1.85%
C=CC(=O)OCCCC	1.35%
Nc1cc(S(=O)(=O)O)ccc1O	1.51%
Cc1cccc([N+](=O)[O-])c1C(=O)O	0.656%
C=C(C)C(=O)OCCCCCCCCCC	1.83%
COc1ccc(N)c(C)c1	0.0556%
BrC(Br)C(Br)Br	0.752%
Cc1cc([N+](=O)[O-])ccc1N	-1.05%
CC(C)(C)c1ccc(OCC2CO2)cc1 (stereo not given)	1.2%
CC(C)CO	0.276%
Cc1ccc(Br)cc1	0.0495%
O=[N+]([O-])c1ccc(NCCO)c(OCCO)c1	-0.028%
C1CCC2OC2C1 (stereo not given)	-3.44%
Cc1ccccc1C#N	-0.759%
COC(=O)CC#N	3.02%
Clc1ccccn1	0.617%
NC(=O)NC(N)=O	-2.88%
C/C(C=O)=C/c1ccccc1	-1.32%
Cc1cscn1	1.89%
C[C@@H]1CC2(OC3C[C@@]4(C)C5=CC[C@H]6C(C)(C)C(O[C@@H]7OC[C@@H](O)[C@H](O)[C@H]7O)CC[C@@]67C[C@@]57CC[C@]4(C)C31)OC(O)C1(C)OC21 (stereo not given in full)	0.801%

Compound	caspase-3 activation
NCCCCCCN	3.18%
CC(=C/C=C/C(C)=C/C=C/C=C(C)/C=C/C=C(C)/C=C/C(=O)O)/C=C/C(=O)O	-1.58%
Cc1ccc2cccnc2c1	-0.97%
CCN(CC)c1cccc(O)c1	-0.496%
COc1ccc(N)c(OC)c1	2.04%
Nc1cccc(C(F)(F)F)c1	1.17%
O=[N+]([O-])c1cc(C(F)(F)F)ccc1Cl	-0.25%
NC=O	0.037%
Cc1cc(C(=O)O)ccc1[N+](=O)[O-]	1.68%
CCCCC/C=C/C=C/C=O	0.254%
CCCCC=O	1.06%
COc1ccccc1[N+](=O)[O-]	1.17%
O=C(O)CCSSCCC(=O)O	1.62%
Nc1cccc(S(=O)(=O)O)c1	3.08%
Cc1nc2ccc(Cl)cc2[nH]1	2.25%
NC(=O)c1ccccc1[N+](=O)[O-]	-0.116%
CC/C(C)=N/O	-0.975%
COC(=O)CS	-1.62%
Cc1ccc(Cl)cc1	-1.64%
C=CCCCCCCC=C	1.01%
